Active and inactive are the calls of the source.
What was measured:
Albumin (Bos taurus) = Albumin (Bos taurus) (UniProt P02769); assay: bovine serum albumin binders on microarray, profiling panel, artefact control for SMM control protein annotation, biochemical, small-molecule microarray, Alexa647 label, 635/667 nm fluorescence (AID 1118); settings: BSA-A647 binding, fluorescence 635 nm, higher = more signal;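 also: score merges 667 nm emission intensity and signal-to-noise per printed compound spot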
Sequence of Albumin (Bos taurus) (P02769 whole entry, looked up): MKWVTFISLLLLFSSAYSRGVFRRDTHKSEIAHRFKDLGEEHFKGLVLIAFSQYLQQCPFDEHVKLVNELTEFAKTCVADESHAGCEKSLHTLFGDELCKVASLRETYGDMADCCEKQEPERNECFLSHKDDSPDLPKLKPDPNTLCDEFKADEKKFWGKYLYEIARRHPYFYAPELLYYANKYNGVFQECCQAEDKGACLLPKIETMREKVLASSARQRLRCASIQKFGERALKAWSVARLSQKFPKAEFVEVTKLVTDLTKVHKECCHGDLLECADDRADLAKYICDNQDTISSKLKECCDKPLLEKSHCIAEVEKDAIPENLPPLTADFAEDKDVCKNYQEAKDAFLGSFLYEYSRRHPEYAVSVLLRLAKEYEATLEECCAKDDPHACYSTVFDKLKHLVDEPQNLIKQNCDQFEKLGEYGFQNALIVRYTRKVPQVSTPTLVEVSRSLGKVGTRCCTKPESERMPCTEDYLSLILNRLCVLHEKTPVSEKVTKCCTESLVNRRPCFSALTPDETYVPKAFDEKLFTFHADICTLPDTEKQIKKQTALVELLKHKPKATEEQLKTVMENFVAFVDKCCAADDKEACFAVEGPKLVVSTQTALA

[1] = small-molecule microarray binders of probe aXIP, primary screen, biochemical, NeuroSMM set, 635/667 nm fluorescence (AID 1119); settings: higher = more signal, called active from +8 up or from −8 down;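 also: probe is the protein aXip251-270 applied at 1 µg/mL to compound-printed slides; binding of probe to printed compounds measured as 667 nm fluorescence plus signal to noise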
[2] = small-molecule binders of probe aNOTCH3, primary screen, biochemical, small-molecule microarray, 635/667 nm fluorescence (AID 1120); settings: higher = more signal;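 also: probe is a biotin-tagged antibody raised against NOTCH3 rather than NOTCH3 protein; score merges spot fluorescence near 667 nm with spot signal to noise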
[3] = small-molecule binders of probe aNOTCH2, primary screen, biochemical, small-molecule microarray, 635/667 nm fluorescence (AID 1121); settings: higher = more signal;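 also: score merges feature fluorescence read at 667 nm with its signal to noise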
[4] = molecular target: Carbonic anhydrase 2 (Homo sapiens) (UniProt P00918); assay: CAII small-molecule binders, profiling panel, biochemical, small-molecule microarray, Alexa647-labelled CAII (AID 1122); settings: CAII-A647 binding fluorescence, higher = more signal
[5] = COS7 lysate on small-molecule microarray, probe aHis, 635 nm (AID 1123); settings: COS7 cell lysate, fluorescence, higher = more signal;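 also: z-score combines 667nm fluorescence intensity with signal-to-noise per printed compound spot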
[6] = compound binding in COS7 lysate, probe aLAP1, primary screen, cell lysate, small-molecule microarray (AID 1124); settings: probe aLAP1, fluorescence, higher = more signal;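 also: lysate comes from COS7 cells expressing LAP1 and is applied at 0.3 µg/mL; score merges spot fluorescence near 667 nm with signal-to-noise over triplicate slides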
Sam68 (KHDRBS1) = assay: Sam68 small-molecule binders, primary screen, biochemical, small-molecule microarray, 635 nm fluorescence (AID 1125); settings: small-molecule microarray binding, higher = more signal;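 also: score merges 667 nm channel intensity with signal to noise over triplicate slides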
[7] = system: Chordin-like protein 2 (CHRDL2); assay: CHRDL2 small-molecule binders, primary screen, biochemical, small-molecule microarray, 635 nm fluorescence (AID 1126); settings: small-molecule microarray binding, fluorescence 635 nm; higher = more signal;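 also: printed compound slides probed with Chrdl2 protein at 4 µg/mL for 1 h at 4 C; score merges 667 nm emission intensity with signal to noise over three replicate slides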
[8] = molecular target: Concanavalin-A (Canavalia ensiformis) (UniProt P02866); assay: ConA small-molecule binders, primary screen, artefact control for SMM control protein annotation, biochemical, small-molecule microarray, Alexa647 label, 635 nm (AID 1127); settings: ConA-A647 binding fluorescence, higher = more signal;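 also: z combines 667 nm emission intensity with signal-to-noise across three replicate slides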
Sequence of Concanavalin-A (Canavalia ensiformis) (P02866 whole entry, looked up): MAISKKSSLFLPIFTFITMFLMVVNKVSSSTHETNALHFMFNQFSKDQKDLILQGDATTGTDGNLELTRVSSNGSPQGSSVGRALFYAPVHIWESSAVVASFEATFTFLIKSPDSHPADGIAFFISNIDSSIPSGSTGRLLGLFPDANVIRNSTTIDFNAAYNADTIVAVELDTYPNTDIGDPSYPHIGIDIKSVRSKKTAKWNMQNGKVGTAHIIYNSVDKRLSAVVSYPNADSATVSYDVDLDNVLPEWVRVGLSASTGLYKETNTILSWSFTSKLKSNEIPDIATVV

[9] = anti-His antibody binders, primary screen, artefact control for SMM control protein annotation, biochemical, small-molecule microarray, 635 nm fluorescence (AID 1128); settings: anti-His Alexa647 antibody binding, higher = more signal;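 also: score merges feature fluorescence with signal-to-noise for each printed compound spot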
[10] = system: Human papillomavirus type 1a E7 protein (residues 1-88); assay: HPV1a E7 small-molecule binders, primary screen, biochemical, small-molecule microarray, residues 1-88, 635 nm (AID 1129); settings: small-molecule microarray binding, fluorescence 635 nm; higher = more signal
[11] = molecular target: Focal adhesion kinase 1 (Homo sapiens) (UniProt Q05397); assay: small-molecule microarray binders of FAK, primary screen, biochemical, 635/667 nm fluorescence, BSA, DTT (AID 1130); settings: PTK2 binding, 635 nm fluorescence, higher = more signal;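 also: composite of spot emission at 667 nm and signal to noise over triplicate slides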
Sequence of Focal adhesion kinase 1 (Homo sapiens) (Q05397 whole entry, looked up): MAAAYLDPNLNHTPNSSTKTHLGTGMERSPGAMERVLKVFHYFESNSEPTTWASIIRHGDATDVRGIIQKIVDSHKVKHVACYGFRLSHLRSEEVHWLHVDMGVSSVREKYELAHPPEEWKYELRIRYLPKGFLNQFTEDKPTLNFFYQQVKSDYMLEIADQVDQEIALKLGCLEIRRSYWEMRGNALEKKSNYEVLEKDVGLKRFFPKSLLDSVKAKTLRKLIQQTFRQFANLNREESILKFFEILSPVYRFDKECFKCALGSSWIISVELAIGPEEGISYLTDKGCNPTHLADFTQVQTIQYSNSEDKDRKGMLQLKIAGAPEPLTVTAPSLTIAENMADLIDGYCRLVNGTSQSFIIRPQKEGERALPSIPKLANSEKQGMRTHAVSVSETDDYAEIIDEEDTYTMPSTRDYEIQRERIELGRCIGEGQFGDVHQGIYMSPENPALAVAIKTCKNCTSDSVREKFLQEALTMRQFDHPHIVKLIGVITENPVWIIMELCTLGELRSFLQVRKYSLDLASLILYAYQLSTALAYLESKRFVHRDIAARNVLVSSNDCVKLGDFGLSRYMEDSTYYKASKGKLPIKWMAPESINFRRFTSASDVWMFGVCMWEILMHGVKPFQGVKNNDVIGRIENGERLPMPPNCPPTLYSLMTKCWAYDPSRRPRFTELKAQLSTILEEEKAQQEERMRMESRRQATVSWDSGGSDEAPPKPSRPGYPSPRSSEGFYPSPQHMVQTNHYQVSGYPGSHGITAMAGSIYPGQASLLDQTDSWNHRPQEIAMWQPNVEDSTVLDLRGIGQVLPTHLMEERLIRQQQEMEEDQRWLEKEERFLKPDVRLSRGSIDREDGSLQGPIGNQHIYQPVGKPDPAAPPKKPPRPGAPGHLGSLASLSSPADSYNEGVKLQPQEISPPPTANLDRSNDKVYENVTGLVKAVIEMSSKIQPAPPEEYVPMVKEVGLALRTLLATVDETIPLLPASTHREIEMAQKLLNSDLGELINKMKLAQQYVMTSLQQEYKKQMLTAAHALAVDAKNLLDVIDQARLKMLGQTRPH

[12] = system: Fibrinogen (Alexa647-labelled); assay: fibrinogen binders on compound microarrays, profiling panel, artefact control for SMM control-protein annotation, biochemical, small-molecule microarray, 635/667 nm fluorescence (AID 1131); settings: fibrinogen-A647 binding fluorescence, higher = more signal;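 also: z-score merges 667 nm fluorescence with per-spot signal-to-noise over triplicate slides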
[13] = molecular target: Follistatin (Homo sapiens) (UniProt P19883); assay: follistatin binders on small-molecule microarrays, primary screen, biochemical, small-molecule microarray, 635/667 nm fluorescence (AID 1132); settings: FST binding, 635 nm fluorescence, higher = more signal
Sequence of Follistatin (Homo sapiens) (P19883 whole entry, looked up): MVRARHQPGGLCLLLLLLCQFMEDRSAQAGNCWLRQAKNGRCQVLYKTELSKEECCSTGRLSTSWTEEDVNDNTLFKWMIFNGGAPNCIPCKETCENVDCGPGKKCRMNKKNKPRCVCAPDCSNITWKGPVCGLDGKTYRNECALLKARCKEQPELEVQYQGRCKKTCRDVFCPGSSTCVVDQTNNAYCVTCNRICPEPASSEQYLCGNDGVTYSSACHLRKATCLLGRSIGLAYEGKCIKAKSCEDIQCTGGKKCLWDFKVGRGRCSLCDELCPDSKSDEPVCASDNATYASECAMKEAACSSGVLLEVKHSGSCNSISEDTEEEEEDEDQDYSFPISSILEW

[14] = molecular target: Fibroblast growth factor 2 (Homo sapiens) (UniProt P09038); assay: FGF2 binders on small-molecule microarrays, primary screen, biochemical, small-molecule microarray, 635/667 nm fluorescence (AID 1133); settings: small-molecule microarray binding, FGF2, fluorescence 635/667; higher = more signal
Sequence of Fibroblast growth factor 2 (Homo sapiens) (P09038 whole entry, looked up): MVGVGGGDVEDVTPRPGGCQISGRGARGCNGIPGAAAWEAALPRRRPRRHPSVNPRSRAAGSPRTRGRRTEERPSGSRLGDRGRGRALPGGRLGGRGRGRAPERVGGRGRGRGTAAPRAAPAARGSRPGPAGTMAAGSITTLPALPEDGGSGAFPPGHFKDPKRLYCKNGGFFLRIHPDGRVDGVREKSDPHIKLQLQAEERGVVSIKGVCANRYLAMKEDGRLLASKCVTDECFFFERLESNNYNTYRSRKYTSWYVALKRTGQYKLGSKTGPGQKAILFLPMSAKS

[15] = mitochondrial membrane potential change in A549 cells, profiling panel, cell-based, JC-1 fluorescence, basal, 24 h, 100 nL (AID 1138); settings: higher = more signal;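 also: A549 lung adenocarcinoma cells under basal conditions with no added stimulus; test concentration not given here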
Lefty1 = Lefty1 binders on small-molecule microarrays, primary screen, biochemical, small-molecule microarray, 635/667 nm fluorescence (AID 1139); settings: small-molecule microarray binding, fluorescence 635/667; higher = more signal
[16] = system: wheat germ agglutinin (Triticum aestivum), Alexa647-labelled; assay: wheat germ agglutinin binders on compound microarrays, profiling panel, artefact control for SMM control-protein annotation, biochemical, small-molecule microarray, 635/667 nm fluorescence (AID 1140); settings: WGA-A647 binding, 635 nm fluorescence, higher = more signal;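 also: score merges 667 nm feature emission with signal to noise over triplicate slides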
[17] = molecular target: Luciferin 4-monooxygenase (Photinus pyralis) (UniProt P08659); assay: firefly luciferase enzyme inhibitors, primary screen, biochemical, luminescence, purified enzyme, 2006 set (AID 1141); settings: SteadyGlo luminescence, 30 min, higher = more signal, called active from +8 up or from −8 down;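 also: cell-free assay with purified firefly luciferase at 100 ng per well in PBS; test concentration not given here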
Sequence of Luciferin 4-monooxygenase (Photinus pyralis) (P08659 whole entry, looked up): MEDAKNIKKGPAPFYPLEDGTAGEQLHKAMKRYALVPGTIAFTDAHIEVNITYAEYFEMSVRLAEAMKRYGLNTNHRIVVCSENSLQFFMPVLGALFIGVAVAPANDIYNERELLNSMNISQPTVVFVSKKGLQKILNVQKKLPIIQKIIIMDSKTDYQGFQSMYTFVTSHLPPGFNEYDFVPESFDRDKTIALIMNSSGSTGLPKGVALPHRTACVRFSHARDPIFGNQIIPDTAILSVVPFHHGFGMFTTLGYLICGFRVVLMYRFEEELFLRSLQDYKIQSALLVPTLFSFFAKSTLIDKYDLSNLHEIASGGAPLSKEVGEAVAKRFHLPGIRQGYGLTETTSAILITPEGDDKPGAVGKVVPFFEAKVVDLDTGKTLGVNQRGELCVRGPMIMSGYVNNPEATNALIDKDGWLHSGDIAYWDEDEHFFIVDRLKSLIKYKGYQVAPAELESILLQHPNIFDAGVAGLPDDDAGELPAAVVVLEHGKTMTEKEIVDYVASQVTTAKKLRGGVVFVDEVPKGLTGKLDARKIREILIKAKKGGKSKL

SMILES	composite z-score (Albumin (Bos taurus))	composite Z-score [1]	composite z-score [2]	composite z-score [3]	composite z-score [4]	composite z-score [5]	composite z-score [6]	composite z-score (Sam68 (KHDRBS1))	composite z-score [7]	composite z-score [8]	composite z-score [9]	composite z-score [10]	composite z-score [11]	composite z-score [12]	composite z-score [13]	composite z-score [14]	z-score [15]	composite z-score (Lefty1)	composite z-score [16]	z-score [17]
COc1ccc(O[C@H]2C=C[C@@H](c3ccccc3)O[C@@H]2COC(=O)CCC(C)=NOC[C@@H](O)[C@H]2O[C@@H]3OC(C)(C)O[C@@H]3[C@H]2O)cc1	-0.0217	-0.212 (inactive)	-0.0284	-0.101	0.325	0.337	-0.123	1.01	0.728	0.249	0.977	0.835	0.179	0.536	0.697	0.439	-0.206	0.334	-0.13	0.302 (inactive)
CCOC(=O)[C@H](CC(C)C)NC(=O)CCC1CC(OC(=O)NCc2cccc3ccccc23)CC2(CCCC(COC(=O)NCCC(C)C)O2)O1 (stereo not given in full)	0.352	-0.136 (inactive)	-0.147	-0.153	0.562	0.795	-0.104	-0.0361	0.443	0.0178	-0.121	0.572	-0.394	0.123	0.364	0.92	0.652	0.606	0.0877	-0.0038 (inactive)
C[C@@H](ON=C1[C@H]2CCn3c(=O)n(-c4ccccc4)c(=O)n3[C@H]2[C@H](O)[C@@H]2O[C@H]12)c1cn([C@@H]2COC[C@H]2O)nn1	-0.244	-0.419 (inactive)	0.0159	-0.0938	0.134	-0.282	0.211	0.509	0.534	0.459	-0.0522	0.619	0.0584	0.544	0.414	0.433	-0.339	0.691	0.0978	0.704 (inactive)
O=C1C2=CC[C@H]3C(=O)N(c4cccc(Oc5ccccc5)c4)C(=O)[C@H]3[C@H]2[C@H](O)[C@@H]2O[C@H]12	-0.0451	-0.0708 (inactive)	0.0179	-0.132	-0.146	0.19	-0.0224	0.645	0.625	0.443	0.703	0.185	-0.0765	-0.156	0.916	0.425	-0.633	0.755	0.0467	-1.27 (inactive)
CCOC(=O)NN=C1C[C@@H](O)[C@@H](O)[C@@H]2[C@@H]3C(=O)N(Cc4ccc5c(c4)OCO5)C(=O)[C@@H]3CC[C@H]12	0.717	-0.0189 (inactive)	-0.0629	-0.14	0.347	0.926	-0.387	0.364	-0.121	-1.27	-0.0164	0.117	-0.243	0.785	-0.176	-0.289	0.0318	0.285	0.559	1.12 (inactive)
CC(CCC(=O)OC[C@H]1O[C@H](C#Cc2ccccc2)C=C[C@@H]1Oc1ccc(C)cc1)=NO[C@H](C)c1cn([C@H](CO)Cc2ccccc2)nn1	0.276	0.392 (inactive)	-0.0847	-0.0966	-0.0419	0.757	0.0395	1.12	0.569	0.79	0.126	0.921	0.648	0.856	0.6	0.52	0.6	0.724	0.442	-0.085 (inactive)
O=C1C=C[C@@H](O)[C@@H]2[C@@H]3C(=O)N(C[C@@H]4CCCO4)C(=O)[C@@H]3CC[C@@H]12	0.0654	0.681 (inactive)	-0.125	-0.112	-0.121	-0.17	0.421	0.258	0.458	0.332	0.518	0.686	0.18	0.418	0.23	0.535	-0.117	0.756	0.221	-0.0563 (inactive)
CCOC(=O)[C@H](CC(C)C)NC(=O)CCC1CC(OC(=O)NCc2cccc3ccccc23)CC2(CCCC(COC(=O)NCC3CCCCC3)O2)O1 (stereo not given in full)	0.14	0.526 (inactive)	0.0311	-0.0896	0.392	0.0741	-0.0193	1.29	0.32	1.08	0.685	1.13	-0.368	0.297	0.62	0.594	-1.07	0.733	0.0121	1 (inactive)
CCOC(=O)NN=C1C[C@@H](O)[C@@H](O)[C@@H]2[C@@H]3C(=O)N(c4ccc(F)cc4F)C(=O)[C@@H]3CC[C@@H]12	0.66	0.16 (inactive)	-0.144	-0.156	-0.103	0.218	0.196	0.591	0.312	0.307	0.508	0.574	0.252	0.331	0.519	0.187	-0.389	0.775	0.455	1.04 (inactive)
C[C@@H](c1ccccc1)N1C(=O)[C@H]2[C@H]3[C@H](O)[C@H](O)CC(=NO[C@@H]4O[C@H](CO)[C@@H](O)[C@H](O)[C@H]4O)[C@H]3CC[C@H]2C1=O	0.0673	-0.154 (inactive)	0.0259	0.012	-0.0193	0.0007	0.554	0.648	0.373	0.44	0.746	0.76	-0.0492	0.318	0.656	0.444	0.296	0.554	0.0795	0.491 (inactive)
C=C(C)C(=O)OCC1CN2[C@@H](CC[C@@H](C)[C@@H]2c2ccc(Br)cc2)C(=O)O1 (stereo not given in full)	0.188	-0.168 (inactive)	0.0539	-0.11	-0.062	0.0971	-0.126	0.671	0.691	0.59	0.0797	0.281	1.64	0.794	0.196	0.192	0.717	0.452	0.0513	-0.0906 (inactive)
CCOC(=O)NN=C1C[C@@H](O)[C@@H](O)[C@@H]2[C@@H]3C(=O)N(c4cccc(Oc5ccccc5)c4)C(=O)[C@@H]3CC[C@H]12	0.52	-0.238 (inactive)	0.0462	-0.0753	0.503	0.858	0.0682	0.384	0.399	0.854	0.141	0.34	0.0494	0.641	0.519	0.374	0.471	0.365	0.01	-0.219 (inactive)
C[C@@H]1CC[C@H]2C(=O)O[C@@H](Cc3ccccc3)CN2[C@H]1c1ccc(Br)cc1	0.126	-0.358 (inactive)	-0.0997	-0.106	0.512	0.871	0.912	1.06	0.227	0.266	2.07	0.688	0.217	0.376	0.397	0.297	0.362	0.495	0.526	0.178 (inactive)
COc1ccc(O[C@H]2C=C[C@@H](c3ccccc3)O[C@@H]2CON=CC[C@@H]2C=C[C@H](OC(C)=O)[C@@H](COC(C)=O)O2)cc1	0.779	0.112 (inactive)	0.0893	-0.145	-0.198	-0.478	0.221	-0.176	0.366	0.543	2.11	-0.311	0.178	0.516	0.229	0.107	0.124	0.257	0.807	-0.354 (inactive)
CCOC(=O)NN=C1C[C@@H](O)[C@@H](O)[C@@H]2[C@@H]3C(=O)N(Cc4ccccc4)C(=O)[C@@H]3CC[C@H]12	-0.182	-0.374 (inactive)	-0.183	-0.174	0.542	0.307	-0.4	-0.0882	0.194	1.12	0.347	-0.143	0.0254	0.706	0.0086	-0.227	-0.39	0.3	0.0439	0.746 (inactive)
CCCNC(=O)OC[C@H]1O[C@H](c2ccccc2)C=C[C@@H]1Oc1ccc(OC)cc1	0.16	0.0414 (inactive)	-0.15	-0.14	0.066	0.232	0.0186	-0.573	0.062	-0.316	0.98	0.0455	-0.0038	0.25	-0.143	-0.179	-0.388	0.212	-0.114	-0.533 (inactive)
COC(=O)CC=C[C@@H](C)[C@@H](C=NOCC[C@@H]1C=C[C@H](OC(C)=O)[C@@H](COC(C)=O)O1)NS(=O)(=O)c1ccc(C)cc1	-0.361	0.366 (inactive)	0.132	-0.0938	-0.297	-0.309	0.195	0.854	0.687	-2.79	2.34	-0.185	0.15	-0.329	0.273	0.237	-0.482	0.36	-0.477	1.2 (inactive)
O=C1CCCC(C2=CCCCC2=O)C1 (stereo not given)	-0.599	0.675 (inactive)	0.152	-0.112	-0.139	0.0016	0.0781	-0.532	1.06	-0.719	-0.496	-0.624	0.26	-0.67	1.01	0.567	0.475	1.02	-0.397	-0.242 (inactive)
